Assay results published in PubChem BioAssay (NCI).
This is part of a sample that, as a whole, favours compounds with a hit. Of some 83,000 tested, about 20% had one in any assay.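 Results are percent growth after 48 hours of single-concentration exposure. 100 means growth as in untreated cells, lower positive values show inhibition; negative values down to -100 show cell death.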 Unmarked numbers belong to inactive results. Calls of active or inactive are those of the source. The calls were made as follows: active = growth percent below 10; inactive = the rest.

What was measured:
Assay in all cases: NCI-60 one-dose screen, 48 h (100 = growth as untreated, 0 = no growth, -100 = all killed)
Conditions in all cases: 10 µM unless noted
[1] = tested on: DU-145 prostate
[2] = tested on: K-562 leukemia
[3] = tested on: MALME-3M melanoma
[4] = tested on: MDA-MB-231 breast
[5] = tested on: RXF 393 renal
[6] = tested on: SF-268 CNS
[7] = tested on: SF-295 CNS
[8] = tested on: SF-539 CNS
[9] = tested on: UACC-257 melanoma
[10] = tested on: M14 melanoma
[11] = tested on: HCT-15 colon
[12] = tested on: HT29 colon
[13] = tested on: SNB-75 CNS
[14] = tested on: SNB-19 CNS
[15] = tested on: U251 CNS
[16] = tested on: PC-3 prostate
[17] = tested on: SK-MEL-5 melanoma
[18] = tested on: UACC-62 melanoma
[19] = tested on: LOX IMVI melanoma
[20] = tested on: SK-MEL-28 melanoma

Row | Structure (SMILES) | growth [1] | growth [2] | growth [3] | growth [4] | growth [5] | growth [6] | growth [7] | growth [8] | growth [9] | growth [10] | growth [11] | growth [12] | growth [13] | growth [14] | growth [15] | growth [16] | growth [17] | growth [18] | growth [19] | growth [20] [%]
1 | N#CSc1c[nH]c2cccc(/C=C/C(=O)/C=C(O)/C=C/c3cccc4[nH]cc(SC#N)c34)c12 | -78.7% (active) | -12.9% (active) | -82.3% (active) | -78.3% (active) | -62.9% (active) | -31.9% (active) | -87.7% (active) | -68.5% (active) | -27.4% (active) | -59.7% (active) | -79.1% (active) | -62.7% (active) | -23.1% (active) | -80.6% (active) | -91.9% (active) | -53% (active) | -87.5% (active) | -65.4% (active) | -94.8% (active) | 
2 | CN(CCC(=O)c1ccccc1)CCC(=O)c1ccccc1 | 104% | 61.7% | 105% | 97.3% | 97.9% | 101% | 108% | 88% | 98.6% | 94.7% | 103% | 117% | 90.4% | 93.1% | 98% | 95.5% | 96.4% | 77.9% | 75.6% | 
3 | O=C(NNc1cnccn1)c1nc2cc(F)ccc2n2cccc12 | 25.7% | 10.8% | 11% | 27.5% | 9.53% (active) | 26% | 12.9% | 5.57% (active) | -9.5% (active) | 5.33% (active) | 25.7% | 27.9% | 41.1% | 26.2% | 14% | 29.4% | -48.2% (active) | -21.1% (active) | -53.5% (active) | 
4 | CCc1ccc(CCC(=O)Nc2ncc(Cc3cc(Cl)ccc3Cl)s2)o1 | 18.5% | 9.71% (active) | 43.5% | 28.6% | -32.5% (active) | 60.9% | 6.84% (active) | -6.72% (active) | 69.9% | 6.6% (active) | 13% | 2.01% (active) | -12.1% (active) | 21% | 21.7% | 23.8% | 25.2% | 18.7% | 30.2% | 
5 | O=C(CCSc1nnc2n(Cc3ccccc3)c(=O)c3c4c(sc3n12)CCCC4)N1CCN(c2ccccc2)CC1 | 111% | 113% | 95.4% | 109% | 108% | 93% | 96% | 100% | 101% | 96.2% | 96.9% | 93.7% | 93.5% | 99.8% | 106% | 102% | 99.9% | 108% | 100% | 
6 | COc1cccc(CCNc2ncnc3c2ncn3Cc2nnc3c4ccccc4c(Cl)nn23)c1 | 50.5% | 61.4% | 55.8% | 46.3% | 48.7% | 49.4% | 89.9% | 72.6% | 59.5% | 32.2% | 45.2% | 81.7% | 50.5% | 74.4% | 50.7% | 59.5% | 77.1% | 32.9% | 8.78% (active) | 
7 | CNC(=O)c1ccccc1Nc1nc(Nc2cc(OC)c(OC)c(OC)c2)ncc1Br | 9.08% (active) | 8.02% (active) | -39.5% (active) | -3.87% (active) | -64.8% (active) | -32.7% (active) | -6.65% (active) | -79.2% (active) | -30.9% (active) | -52.9% (active) | 3.34% (active) | -0.259% (active) | -55% (active) | 6.35% (active) | -9.93% (active) | 61.4% | -22.3% (active) | -69.6% (active) | -60.3% (active) | 
8 | Cc1ccc2c(-c3nnc(N)s3)cc(=O)oc2c1C | 116% | 87.3% | 104% | 96.5% | 106% | 102% | 97.4% | 102% | 106% | 101% | 96.9% | 106% | 92.6% | 104% | 99.7% | 97.1% | 101% | 94.8% | 101% | 102
9 | N#Cc1cccc(C2C3=C(COC3=O)N(CCO)c3cc4c(cc32)CCC4)c1 (stereo not drawn) | 3.87% (active) | 8.48% (active) | 48.2% | 32.4% | 35.5% | 30.4% | -7.01% (active) | -10.1% (active) | 69.4% | 2.59% (active) | 9.99% (active) | 4.8% (active) | 43.8% | 23% | 14.6% | 22.9% | -3.37% (active) | 45.6% | 19% | 51.2
10 | COc1ccc(-c2ccc(-c3ccc(C(=N)N)nc3)s2)cc1Cl | -92.5% (active) | -29.8% (active) | 74.1% | -75.1% (active) | 56.8% | -62.8% (active) | -78.4% (active) | -90.6% (active) | 93.5% | -40.6% (active) | -77.4% (active) | 2.52% (active) | 80.5% | -35.8% (active) | -71.7% (active) | -28.3% (active) | 76% | 96.3% | -76.4% (active) | 97.2
11 | COc1ccc(/C=C2\COc3ccc(O)cc3C2=O)cc1 | 111% | 24% | 96.1% | 92.8% | 115% | 99.4% | 108% | 102% | 106% | 90.8% | 77.5% | 80.1% | 96.8% | 96.7% | 85.5% | 95.2% | 99.3% | 85.7% | 74.3% | 102
12 | COc1ccc(-c2nc(/C=C3\C(=O)N(C)c4ccccc43)c3ccccn23)cc1 | 93% | 95.9% | 72.5% | 85.2% | 67.4% | 66% | 83.2% | 72.7% | 86% | 99.1% | 90% | 96.8% | 51.1% | 78.7% | 75.1% | 86.9% | 65.5% | 68.5% | 65.2% | 99.6
13 | CC1(C)CC[C@]2(CO)CC[C@]3(C)[C@H](CC[C@@H]4[C@@]5(C)CCCNC(C)(C)[C@@H]5CC[C@]43C)[C@H]2[C@H]1O | 94.5% | 8.95% (active) | 78.5% | 91% | 92% | 94.9% | 105% | 74.9% | 82.5% | 95.1% | 34.3% | 17.6% | 80.1% | 97.6% | 56.1% | 64.7% | 92.8% | 95.9% | 69.4% | 93.9
14 | Cc1ccc(C=C2C(=O)NC(=O)NC2=O)cc1 | 108% | 86.1% | 101% | 118% | 113% | 100% | 104% | 111% | 94% | 101% | 104% | 103% | 92.5% | 106% | 99% | 95.9% | 100% | 102% | 98.6% | 107
15 | O=S(=O)(NCCNc1nccc(-c2c(-c3ccc(F)c(O)c3)nc3sccn23)n1)c1ccc(F)cc1 | 34.4% | 14.7% | 5.92% (active) | 25.5% | -4.56% (active) | 37.3% | 53.4% | 44.3% | 32.1% | 15.5% | 29.9% | 16.7% | 64.1% | 59.1% | 45.5% | 29.9% | -41.5% (active) | 4.93% (active) | 16.6% | 20.5
16 | Cc1ccc(C(=O)Nc2cccc(C#Cc3cccc4[nH]nc(N)c34)c2)cc1C(F)(F)F | 78.4% | 6.95% (active) | 6.04% (active) | 55.4% | 41.2% | 60.8% | 78.1% | 8.47% (active) | 68% | 21.6% | 48.9% | 27.3% | 88.4% | 113% | 81.5% | 69.8% | 73.3% | 41.1% | 25.4% | 41.7
